High-throughput results from PubChem.
Sampled rows, rich in hits. Any-hit rate of the full collection: about 21%.
Pf growth 96h: inhibits malaria parasite growth, 96 h | P. falciparum luciferase reporter growth, 96 h | Potency, µM (highest dose often 28.7 µM), without a hit: at the highest dose activity change, negative = inhibition, actives largely listed as inhibitors | actives 6.9% (n = 320,000); also: potency is read from the fitted curve at half-maximal effect; % is scaled to controls: 0 for no effect and ±100 for the full control effect
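Delayed-death screen, second-generation endpoint: infected erythrocytes, 2% hematocrit, 0.05% parasitemia final; 96 hours at 37 C, 5% CO2; luciferase detection reagent; luminescence decrease equals reduced growth.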
NS1 inh: blocks influenza NS1 protein function; Potency, µM (titrated, usually from 46.1 µM), inactives show at the top dose activity, positive = more growth; actives 0.4% (n = 270,000); AID 2326; calls by dose curve; also: potency is read from the fitted curve at half-maximal effect; actives are rising curves; nearly all actives have a fitted effect of over 50% in size
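A cell-based growth assay was used: compounds that relieve NS1-induced slow growth of budding yeast raise OD600. Assay medium was yeast nitrogen base with ammonium sulphate and -URA supplement, pH 6.0, with 2% galactose.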
Pf growth 48h: P. falciparum growth inhibition at 48 hours (one generation); P. falciparum luciferase growth in erythrocytes, 48 h; Potency, µM (doses to about 28.7 µM), for the others: top-dose activity change, negative = inhibition, most hits filed as inhibitors; actives 5.9% (n = 310,000); also: potency is read from the fitted curve at half-maximal effect; % is scaled to controls: 0 for no effect and ±100 for the full control effect
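In quantitative HTS format, infected erythrocytes bearing luciferase-reporter parasites were treated for a single generation at 37 C. Luminescence after adding detection reagent served as the growth measure.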
CHX counter: counter-screen for Shiga toxin inhibitors: cycloheximide protein synthesis inhibition; max response, %; actives 12% (n = 300,000); cell reporter, cycloheximide protein synthesis inhibition counterscreen; in the data active = max response mostly above about 13%, no sharp cut-off; inactive = mostly below about 14%; also: read at 38.3 µM for the half of the compounds with a filed dose; 0% is about no effect
Shiga toxin inh: Shiga toxin inhibition. Vero cells, Shiga toxin protein synthesis inhibition reporter. inhibition, % at 38.7 µM. actives 9.2% (n = 290,000); in the data active = inhibition mostly above about 28%, no sharp cut-off; inactive = mostly below about 43%; also: 0% is about no effect
Sm TGR inh: blocks Schistosoma mansoni thioredoxin glutathione reductase | actives 3% (n = 360,000) | purified TGR, DTNB reduction, TNB absorbance 405 nm | AID 485364 | Potency, µM (doses to about 114 µM), for the others: top-dose activity change, negative = inhibition, hits mostly inhibitors; also: potency is read from the fitted curve at half-maximal effect; % is scaled to controls: 0 for no effect and ±100 for the full control effect; nearly all actives have a fitted effect of over 60% in size
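Kinetic colorimetric format: TGR-catalysed, NADPH-driven DTNB reduction monitored via TNB absorbance. Enzyme dispensed at 20 nM; compound exposure 15 min at room temperature before reaction start.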
Starred values were filed as active, the others as inactive; u = inconclusive; x = no result shown. Unless noted, calls follow the shape of the dose curve; as a rule, active = well fitted curve in the direction sought with a large enough effect; inconclusive = small, poorly fitted or top-dose-only effect, or another doubt; inactive = no such curve, though single readings can be large; an effect the other way counts as inactive or inconclusive.

SMILES | Pf growth 96h | NS1 inh | Pf growth 48h | CHX counter | Shiga toxin inh | Sm TGR inh
Cc1[nH]c2ccccc2c1/C=N/Nc1nc(Nc2ccccc2)nc(N2CCOCC2)n1 | u | -54% | u | 20* | 16 | 1%
Cc1ccc(CNC(=O)COC(=O)c2cncc(Br)c2)cc1 | 3% | x | u | 1 | -5 | -6%
c1ccc(-c2ccc(C3=Nn4c(nnc4-c4cc(-c5ccccc5)n[nH]4)SC3)cc2)cc1 | 12µM* | 26% | u | 1 | 11 | 4%
Cc1ccccc1-c1nc(CS(=O)(=O)CC(=O)NCCCN2CCCC2=O)c(C)o1 | -1% | -11% | 27% | -3 | -4 | 20µM*
CC(C)c1cc2c(cc1S(=O)(=O)O)[C@@]1(C)CCC[C@@](C)(C(=O)O)[C@@H]1CC2 | -5% | x | 13% | x | x | x
COc1cc2c(cc1O)CC[n+]1cc3c(OC)c(OC)ccc3cc1-2 | 0.12µM* | -4% | 0.41µM* | -3 | -7 | -15%
O=C(NCCO)c1ccc2c3n(nc2c1)-c1ccc(Cl)cc1CO3 | 135% | -5% | 89% | 54* | 79* | -5%
O=C(Oc1ccc2ccc(OC(=O)N3CCOCC3)cc2c1)N1CCOCC1 | 10µM* | -1% | 47% | 11* | 23 | 4%
Cc1ccc(S(=O)(=O)N(C)C)cc1NC(=O)[C@H](Cc1ccccc1)N1C(=O)c2ccccc2C1=O | -2% | 13% | 0% | -3 | -7 | 3%
O=C(COc1ccc(Cl)cc1Cl)NCCC1=CCCCC1 | 36% | -67% | 5% | -3 | 37 | 3%
O=C(CCS(=O)(=O)c1ccc(Cl)cc1)Nc1ccccc1Br | 224% | 1% | 3% | 0 | 3 | 5%
COc1ccc(/C(N)=N/OC(=O)c2cccc([N+](=O)[O-])c2C)cc1 | -9% | -5% | u | -2 | 33 | x
O=C(Nc1cccnc1)c1ccccc1Cl | -7% | -13% | 6% | -3 | x | -6%
COc1ccc(C2SCC(=O)N2Cc2ccccc2)cc1 (stereo not drawn) | 10% | -5% | 14% | 1 | -11 | 6%
CC(C)CN=CC1=C(O)c2ccccc2C1=O | 272% | -2% | 220% | 37* | 72* | 0%
CC(=O)OCC1=C(C(=O)O)N2C(=O)[C@@H](NC(=O)CSc3ccncc3)[C@H]2SC1 | 45% | 3% | u | x | x | 45µM*
Cn1c(O)c(C=NCC2CCNCC2)c(=O)n(C)c1=O | -10% | 6% | 6% | -3 | 1 | 1%
CC1N(C)c2cc(NC(=O)c3ccco3)ccc2C1(C)C (stereo not drawn) | 16% | -85% | -71% | 44* | 74* | u
Cc1ccc(NC(=O)/C(C#N)=C(\N)C(Cl)(Cl)Cl)nc1 | -8% | x | 208% | 38* | 76* | u
O=C(CCn1c(=O)oc2ccccc21)Nc1nc2ccccc2s1 | 8% | -10% | 14% | 13* | 44* | 2%
CN(C)c1ccc(/C=N/OC(=O)Nc2ccccc2)cc1 | u | -11% | 96% | 37* | 52* | -15%
CCCC1C2C(=O)N(c3cccc(C)c3)C(=O)C2ON1c1ccccc1 (stereo not drawn) | -22% | -4% | -15% | -1 | 5 | -6%
Cc1cc2c(cc1S(=O)(=O)NCc1ccc(F)cc1)OCCN2C | x | x | x | x | x | 2%
COc1ccc2cc(CN(CC3CCCO3)S(=O)(=O)c3ccc(C(C)=O)cc3)c(=O)[nH]c2c1 (stereo not drawn) | u | 6% | x | 19* | 64* | -15%
CCOc1nc(SCCOc2ccc(C)cc2)nc(N(C)C)n1 | u | -25% | 9.3µM* | -2 | 14 | -3%
SMILES | Pf growth 96h | NS1 inh | Pf growth 48h | CHX counter | Shiga toxin inh | Sm TGR inh
O=C(c1ccccc1)c1nc2ccccc2n(CCCn2c(=O)c(C(=O)c3ccccc3)nc3ccccc32)c1=O | u | 28% | 3.7µM* | -1 | 9 | 1%
CCCN1CCN(CC(=O)Nc2nc3ccccc3s2)CC1 | 11% | 4% | -2% | 13 | 19 | u
OCCC1CN(Cc2ccc3ncccc3c2)CCN1Cc1ccccc1 (stereo not drawn) | u | -5% | -5% | 1 | -2 | -21%
Cc1ccc(S(=O)(=O)O[C@H]2CC(C(C)(C)C)CC[C@@H]2c2ccccc2)cc1 (stereo partly drawn) | x | -3% | x | x | x | x
CCn1cc(C(=O)NCCc2ccc(C)cc2)c(=O)c2cc(S(=O)(=O)N3CCc4ccccc4C3)ccc21 | x | x | x | x | x | 2%
COc1ccc2c(c1)c(C(O)CN1CCC3(CC1)OCCO3)c(C)n2C (stereo not drawn) | x | u | u | -2 | -18 | 25µM*
Cc1ccc(O)c(NC(=S)NC(=O)CC(C)C)c1 | 81% | -2% | 91% | 59* | 61* | 8%
COc1ccc(-n2c(CN3CCC(C(N)=O)CC3)nc3ccc([N+](=O)[O-])cc3c2=O)c(OC)c1 | u | -3% | 0% | 1 | 36 | 45µM*
COc1ccc(NC(=O)Oc2ccccc2)cc1Cl | 15µM* | 6% | 13% | 1 | 13 | -16%
Cc1ccc(Cl)cc1Nc1nn2c(=O)c3ccc(C(=O)NC(C)c4ccccc4)cc3nc2s1 (stereo not drawn) | x | x | x | x | x | -1%
CCC(=O)c1ccc(OCC(=O)NCC2COc3ccccc3O2)cc1 (stereo not drawn) | u | x | -10% | x | x | 6%
COc1ccc(NC(=S)NC(=O)/C=C/c2ccccc2)cc1 | -30% | 10% | 1% | -2 | x | -22%
O=C(O)CSCc1ccc(Cl)cc1 | 8% | 1% | 17% | -2 | 12 | 6%
Cc1cc2c(C)nc(-c3ccccc3)nc2o1 | 11% | -2% | 195% | 39* | 107* | -3%
COc1ccc(-c2nnc(SCC(=O)c3ccc[nH]3)n2-c2ccccc2)cc1 | u | 13% | 29% | 34* | 82* | 1%
COC(=O)C1CC(O)CN1C(=O)Nc1ccccc1 (stereo not drawn) | 3% | x | 5% | 8 | -6 | 4%
NC(=O)CSc1nc2c(c(=O)n1-c1ccccc1)C1(CCCCC1)Cc1ccccc1-2 | 12µM* | 14% | -14% | 1 | -7 | -1%
COc1ccc(-c2cc(C(=O)N3CC4(C)CC3CC(C)(C)C4)no2)cc1 (stereo not drawn) | u | -51% | x | -6 | -11 | 1%
O=C1C(=O)c2ccc(-c3ccccc3)cc2-c2ccccc21 | 3.7µM* | -40% | 10µM* | -1 | 11 | -8%
Cc1ccc(O)c(NC(=S)NC(=O)/C=C/c2ccccc2)c1 | 0% | -11% | -20% | 5 | 7 | 6%
COCCCNC(=O)/C(C#N)=C/c1c(N2CCN(C)CC2)nc2ccccn2c1=O | 16% | 4% | 15% | -6 | 19 | 0%
NC(=NC(=O)c1ccc(Cl)cc1)N1N=CCC1c1ccccc1 (stereo not drawn) | u | 11% | u | 1 | -4 | 6%
CC(=O)N1CCN(C(=O)c2ccc(-c3cccc(C(F)(F)F)c3)o2)CC1 | u | x | 3% | x | x | 32µM*
